# Experimental data reported in PubChem BioAssay AID2314 (National Center for Advancing Translational Sciences (NCATS), 2010).
# Out of some 300,000 compounds screened, about 37,000 (12%) were called active. No stated cut-off is given here; in the data, active means max response mostly above about 13% (no sharp cut-off); inactive means mostly below about 14%. Only a selection was taken, and actives are over-represented in it overall.
# Experiment: Cycloheximide Counterscreen for Small Molecule Inhibitors of Shiga Toxin; further: read at 38.3 µM for the half of the compounds with a filed dose; 0% is about no effect
# Conditions: cell reporter, cycloheximide protein synthesis inhibition counterscreen; stronger effect = higher value
row,SMILES,max response
1,CCn1nc(C)cc1C(=O)N1CCCC(C(=O)c2cccc(OC)c2)C1 (stereo not drawn),2.78% (inactive)
2,CN(CCc1ccccc1)c1ccc([N+](=O)[O-])cn1,0.432% (inactive)
3,COc1ccccc1CN1CC(C(=O)NCCc2cn[nH]c2)CCC1=O (stereo not drawn),12.3% (active)
4,CC(=O)c1cccc(-n2nnnc2SCC(=O)NNC(=O)C2CCCCC2)c1,0.0917% (inactive)
5,CCOC(=O)c1c(C(C#N)C#N)cc(C)nc1C,1.41% (inactive)
6,O=C(CCSc1ccccc1)NCCSc1ccccn1,-3.74% (inactive)
7,CCc1ccc(Oc2coc3cc(OC(=O)c4cc5ccccc5oc4=O)ccc3c2=O)cc1,12% (inactive)
8,C[C@@]12C(=O)N(c3cccc(Br)c3)C(=O)N1[C@H](c1ccc(Cl)cc1)[C@@H]1C(=O)N(C3CCCCC3)C(=O)[C@@H]12,-2.82% (inactive)
9,O=C(CSCc1ccc(Cl)cc1)N1CCN(Cc2ccc3c(c2)OCO3)CC1,10.5% (inactive)
10,O=C(c1ccc(F)cc1)N1CCC(n2nnc3ccccc32)CC1,50% (active)
11,Cc1ccccc1NC(=O)CSc1nc2ccc(Nc3nc(N4CCOCC4)nc(N4CCOCC4)n3)cc2s1,-3.62% (inactive)
12,Cc1ccc(-n2c(O)c(C=NCC3CCCO3)c(=O)[nH]c2=O)c(C)c1 (stereo not drawn),-0.95% (inactive)
13,COc1ccccc1NC(=O)COc1ccc(C(=O)OCC(=O)N(C(C)C)C(C)C)cc1OC,-3.62% (inactive)
14,O=C(O)CCCC(=O)N1N=C(c2ccco2)CC1c1ccco1 (stereo not drawn),-3.77% (inactive)
15,Cc1cccc(NC(=O)c2nc[nH]c2C(=O)NCC(=O)OCc2ccccc2)c1,1.03% (inactive)
16,O=C(NC(=S)Nc1ccc(NC(=O)c2cccs2)cc1)c1ccc([N+](=O)[O-])cc1,0.608% (inactive)
17,Cc1ccc(-c2cc(N)on2)cc1,21% (active)
18,COc1ccc2c(c1OC)C(=O)OC2c1c(O)nc(SC)n(-c2ccccc2)c1=O (stereo not drawn),-1.46% (inactive)
19,Cc1ccc2cc(CCNC(=O)c3ccc4c(c3)OCO4)c(=O)[nH]c2c1,-3.03% (inactive)
20,O=C(c1ccco1)N1CCN(CCOc2ccccc2)CC1,9.67% (inactive)
21,Cc1ccc(/C=N/NC(=O)C2=NNC(c3ccccc3)(c3ccccc3)C2)c(O)c1,9.49% (inactive)

row,SMILES,max response
1,Cc1cc2nc(SCCN3CCOCC3)[nH]c2cc1C,32.3% (active)
2,Cc1cc(-c2ccc(/C=N/n3cnnc3)o2)c([N+](=O)[O-])cc1C,12.6% (inactive)
3,Cc1ccc(S(=O)(=O)N(CCCN(C)C)Cc2ccc3c(c2)OCO3)cc1,1.74% (inactive)
4,CCc1ccc(OCC(=O)NCC(c2ccc(Cl)cc2)N2CCCCC2)cc1 (stereo not drawn),-2.84% (inactive)
5,O=S(=O)(Nc1ccc(OC(F)(F)F)cc1)c1cccc2nonc12,-2.47% (inactive)
6,CCC(C)Sc1nnc(-c2c[nH]c3ccccc23)n1CCOC (stereo not drawn),-2.17% (inactive)
7,COc1ccccc1N1CCN(C(=O)c2cc(=O)c3cc(C)ccc3o2)CC1,-2.83% (inactive)
8,Cc1cc(=O)oc2c(C)c(OCC(=O)NCCc3ccc(S(N)(=O)=O)cc3)ccc12,-1.87% (inactive)
9,O=C(NCCCNc1ccc([N+](=O)[O-])cc1Cl)c1ccccc1F,11.2% (inactive)
10,O=C(O)c1ccc(N/N=C/c2cn(-c3ccccc3)nc2-c2cccs2)cc1,14.7% (inactive)
11,O=C(Nc1ccc(C2CC2(Cl)Cl)cc1)c1cccc([N+](=O)[O-])c1 (stereo not drawn),40.2% (active)
12,COc1cc(/C=N/NC(=O)c2ccc(N3CCCC3=O)cc2)ccc1O,36% (active)
13,O=C(CC(c1ccccc1)c1ccccc1)NCC(O)c1ccc([N+](=O)[O-])cc1 (stereo not drawn),-4.98% (inactive)
14,CCCSc1nc2[nH]ncc2c(=O)[nH]1,-7.37% (inactive)
15,Cc1cccc(NC(=O)c2ccc3ccccc3n2)n1,56.4% (active)
16,O=C1c2ccccc2C(=O)N1CCC(c1ccccc1)c1ccco1 (stereo not drawn),24.4% (active)
17,CSCCC(NC(=O)c1ccc(Cl)cc1Cl)C(=O)NNC(=O)c1csc(N2CCOCC2)n1 (stereo not drawn),0.959% (inactive)
18,COC(=O)c1c(C)oc(C)c1S(=O)(=O)Nc1ccc(C(C)C)cc1,-1.83% (inactive)
19,O=C(Nc1ccccc1)/C(=C\c1ccco1)NC(=O)c1ccco1,25.7% (inactive)
20,CSc1nc(-c2ccco2)nn1C(=O)CCc1ccccc1,-3.44% (inactive)
21,COc1ccc(C2C3=C(CCCC3=O)N(CC(=O)O)C3=C2C(=O)CCC3)cc1,-0.955% (inactive)

row,SMILES,max response
1,Cc1nonc1NC(=O)CSc1nc2ccccc2cc1C#N,29.2% (inactive)
2,O=C(COc1ccc(Cl)cc1Cl)N/N=C/c1ccccn1,13.4% (inactive)
3,O=C(Cc1nc2ccccc2[nH]c1=O)c1ccc(Cl)cc1,49.5% (active)
4,CCc1ccnc(NC(=O)Nc2ccc(OCc3ccccc3)cc2)c1,4.28% (inactive)
5,CCC(C)(C)c1ccc(OCC(=O)N(C)C)c(C(C)(C)CC)c1,-3.16% (inactive)
6,CC1CCN(C2=NC(=O)/C(=C/c3cn[nH]c3-c3ccccc3)S2)CC1,20.1% (inactive)
7,COc1cc(NC(=S)N2CCCC(C)C2)c(OC)cc1Cl (stereo not drawn),17.5% (active)
8,COC(=O)CSc1ncnc2c1cnn2-c1ccc(C)cc1C,-8.2% (inactive)
9,CN(CCC1CCOCC1)C(=O)CC1C(=O)NCCN1Cc1cccc(F)c1 (stereo not drawn),-2.83% (inactive)
10,Cc1cccc(N(C(=O)Cc2cccs2)C(C(=O)NCc2ccco2)c2ccncc2)c1 (stereo not drawn),7.8% (inactive)
11,CCOc1ccc(N/C=C/C(=O)c2ccccc2)cc1,38.2% (active)
12,O=C(Nc1ccc(F)c(Cl)c1)C1CCN(S(=O)(=O)c2cccnc2)CC1,-6.06% (inactive)
13,COCc1c(C(=O)N/N=C/C2CC=CCC2)nnn1-c1nonc1N (stereo not drawn),1.58% (inactive)
14,O=C(COCc1cc(-c2ccc3c(c2)OCO3)on1)N1CCN(c2cccc(Cl)c2)CC1,-2.82% (inactive)
15,O=C(O)CCCn1cc(NC(=O)COc2cccc(Cl)c2)cn1,-1.65% (inactive)
16,Cc1ccc(C(=O)O)cc1-c1ccc(/C=C2\SC(=O)N(CC(=O)Nc3ccc4c(c3)OCO4)C2=O)o1,-2.31% (inactive)
17,COc1ccc(-c2nc(CS(=O)(=O)CC(=O)NCc3cccc(Br)c3)c(C)o2)cc1,6.41% (inactive)
18,CC(C)(C)C(=O)Nc1ccc(C(=O)N/N=C/c2ccccc2OC(=O)c2ccc(Cl)cc2Cl)cc1,3.79% (inactive)
19,CN(C)/N=C/c1cc(Cl)cc([N+](=O)[O-])c1O,-1.13% (inactive)
20,CCCCc1cc(=O)oc2c(C)c(OCC(=O)N3CCC(C(N)=O)CC3)ccc12,-2.86% (inactive)
21,CCC(=O)NCCc1nc2ccccc2n1CC,-2.66% (inactive)
